Assay outcomes from PubChem.
Hits are enriched below; roughly 12% of the tested compounds scored in any of these assays.
Sfp PPTase inh = inhibitors of Bacillus subtilis Sfp phosphopantetheinyl transferase. Q9F4F7. Biochemical Sfp PPTase activity, qHTS. Potency, µM, most hits filed as inhibitors. actives 3.5% (n = 310,000). AID 1490;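 further: the enzyme is Sfp with the accession as filed and its product quenches rhodamine fluorescence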
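Reaction rates are the 30-min fluorescence difference (ex 525, em 598 nm) in wells containing 15 nM Sfp, 5 uM rhodamine-CoA and 12.5 uM BHQ-2-YbbR at pH 7.6 with 10 mM MgCl2.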
PLK1 PBD block = blocks phosphopeptide binding to human PLK1 polo-box domain | P53350 | Plk1 PBD binding of FITC phosphopeptide, fluorescence polarization | Potency, µM, hits mostly inhibitors | actives 2.8% (n = 360,000); further: series mostly up to about 57 µM; nearly all actives have a fitted effect of over 65% in size
ALDH1A1 block = blocks purified human ALDH1A1 activity; Purified ALDH1A1, NADH fluorescence, propionaldehyde substrate; actives 7.3% (n = 220,000); Potency, µM (series often up to 75.3 µM), hits mostly inhibitors; P00352; active means well fitted inhibition curve with a large enough effect, not every such curve was filed as active; inconclusive means small, poorly fitted or top-dose-only effect, or another doubt; inactive means no such curve, though single readings can be large or run the other way
Gal4-VP16 FLuc = Gal4-VP16 reporter inhibition counter-screen | AID 2546 | Potency, µM (series often up to 53.6 µM), hits mostly inhibitors | Drosophila S2 Gal4-VP16 UAS-luciferase, luminescence, 20 h | actives 3.5% (n = 310,000);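 further: Gal4-VP16 expression switched on by copper sulfate through the metallothionein promoter; nearly all actives have a fitted effect of over 50% in size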
RORg inh = inhibitors of mouse ROR gamma transcriptional activity | P51450 | Drosophila S2 Gal4-RORgamma UAS-luciferase reporter, 20 h | actives 5.4% (n = 310,000) | Potency, µM (doses to about 53.6 µM), actives largely listed as inhibitors; further: nearly all actives have a fitted effect of over 60% in size
Target sequence (P51450 whole entry, looked up, the tested form may be a part): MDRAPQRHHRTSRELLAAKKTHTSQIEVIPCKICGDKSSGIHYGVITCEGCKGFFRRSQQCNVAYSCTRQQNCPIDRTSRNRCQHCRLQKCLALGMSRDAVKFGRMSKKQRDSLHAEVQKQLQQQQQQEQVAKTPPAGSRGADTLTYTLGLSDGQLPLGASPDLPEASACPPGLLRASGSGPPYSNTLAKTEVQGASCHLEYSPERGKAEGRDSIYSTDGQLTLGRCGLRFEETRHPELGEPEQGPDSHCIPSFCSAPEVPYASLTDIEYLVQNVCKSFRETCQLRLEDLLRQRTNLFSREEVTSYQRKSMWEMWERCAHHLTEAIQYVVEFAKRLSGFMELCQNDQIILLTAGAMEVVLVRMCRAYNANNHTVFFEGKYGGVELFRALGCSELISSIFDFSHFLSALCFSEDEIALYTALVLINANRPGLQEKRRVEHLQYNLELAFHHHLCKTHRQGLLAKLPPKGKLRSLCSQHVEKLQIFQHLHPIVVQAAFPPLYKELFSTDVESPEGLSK
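Stable Schneider cell line, Gal4 DNA-binding domain fused to ROR gamma, UAS-luciferase. Cmpd 1 hr RT → CuSO4 700 uM final → 20 hr RT → luciferase reagent 10 min → luminescence.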
Hits are given with their value; 0 = inactive; ? = inconclusive; - = no result shown; [ ] = dose if it differs, or a comment. Unless noted, the call rests on the fitted dose curve; in most records, active means well fitted curve in the direction sought with a large enough effect; inconclusive means small, poorly fitted or top-dose-only effect, or another doubt; inactive means no such curve, though single readings can be large; an effect the other way counts as inactive or inconclusive.

SMILES	Sfp PPTase inh	PLK1 PBD block	ALDH1A1 block	Gal4-VP16 FLuc	RORg inh
Cc1ccc(C)c(S(=O)(=O)Nc2ccc(O)c(C(=O)O)c2)c1	0	29.9µM	?	0	0
O=C(NCc1cccnc1)c1cc(C2CCCN(S(=O)(=O)c3cccs3)C2)on1 (stereo unspecified)	-	0	-	-	-
CCOc1ccc(CC(=O)Nc2c3c(nn2C(C)(C)C)CS(=O)(=O)C3)cc1	0	0	-	0	0
COc1ccc(CCNC(=O)C(=O)NCc2ccc(Cl)cc2)cc1OC	0	0	0.63µM	0	0
CCN(c1ccccc1)S(=O)(=O)c1ccc(C(=O)Nc2ncccc2C)cc1	-	0	-	-	-
O=C(OCc1nc2ccccc2s1)c1cccc(S(=O)(=O)N2CCOCC2)c1	0	0	0	0	0
Cc1ccc(NC2=C/C(=N/S(=O)(=O)c3cccs3)c3ccccc3C2=O)cc1C	0	0	0	0	?
O=C(CNC(=O)Cc1ccc(Cl)cc1)NCc1ccco1	0	0	0	0	0
Cc1ccc([N+](=O)[O-])cc1NC(=O)c1ccoc1C	0	29.9µM	20µM	0	0
O=C(c1ccco1)c1coc2c1cc(O)c1ccccc12	0	30µM	?	0	0
CC(C)c1nc(Cl)c(C#N)c2c1CSC(C)(C)C2	0	0	0	0	0
CCc1cccc(NC(=O)CCS(=O)(=O)c2ccc3c(c2)NC(=O)CO3)c1	0	27µM	-	0	0
COc1cc(NC(=S)Nc2ccc(S(=O)(=O)N3CCOCC3)cc2)cc(OC)c1OC	0	0	0	0	0
C[N+](C)(C)C(C1=CCCC1=O)c1ccccc1 (stereo unspecified)	-	-	0[13.5 µM]	-	-
COC(=O)c1ccccc1NC(=O)c1nc2nc(C)cc(C)n2n1	0	0	?	0	0
CCC(=O)Nc1ccc(NC(=S)NC(=O)/C=C/c2ccccc2)cc1	0	0	0	?	13µM
CCCCn1c(-c2csc(CC)c2)n[nH]c1=S	20µM	0	?	?	0.79µM
Cc1cc(NC(=O)CSc2cn(CC(=O)N(C(C)C)C(C)C)c3ccccc23)no1	0	0	-	0	0
CCOC(=O)Cc1csc(SCn2nnc3ccccc3c2=O)n1	0	0	?	0	0
CCCn1c(C(C)C)n[nH]c1=S	0	0	-	0	0
COc1ccc(S(=O)(=O)N2CCOCC2)cc1NC(=O)Cc1ccc(Cl)c(Cl)c1	0	0	0	0	?
COCCCNc1nc(=S)[nH]c2cc(OC)c(OC)cc12	?	0	0	0	?
Cc1c(Cl)cccc1NC(=S)NCc1cccn1C	0	16.8µM	?	17.8µM	4.47µM
Cc1ccc(C2=[N+]([O-])C3(CCCCC/C3=N\O)N(O)C2(C)C)o1 (stereo unspecified)	?	0	28µM	0	0
N[C@H](C(=O)O)c1nn[nH]n1	89µM	-	0	0	0
SMILES	Sfp PPTase inh	PLK1 PBD block	ALDH1A1 block	Gal4-VP16 FLuc	RORg inh
Cc1cc(/C=C(\C#N)C(=O)OCC#N)c(C)n1CC(C)C	0	0	25µM	0	0
N#CC1=C(SCC(=O)c2cc3ccccc3oc2=O)NC(=O)C(C#N)C12CCCC2 (stereo unspecified)	0	?	1.12µM	0[0.365 µM]	0
Cn1cccc1C(=O)NC(=O)COC(=O)c1cc(S(=O)(=O)N2CCCCC2)ccc1Cl	0	21µM	0	0	0
Oc1ccc(/C=N/Nc2ncc(Cl)cc2Cl)cc1	0	0	-	0	?
CCCCn1c(N)c(N(CC(C)C)C(=O)CCCc2nc3ccccc3c(=O)[nH]2)c(=O)[nH]c1=O	-	0	-	-	-
COc1cc2c(cc1N/C=C(\C#N)c1nc(-c3ccccc3)cs1)oc1ccccc12	0	0	0	0	0
COC(=O)c1c(-c2ccc(F)cc2)csc1NC(=O)C1CCCO1 (stereo unspecified)	0	0	20µM	0	?
CC(C)N1CCN(c2ccc(C(=O)c3c(-c4ccc(O)cc4)sc4cc(O)ccc34)cc2)CC1	0	-	-	?	0
COc1ccc(NS(=O)(=O)c2ccc3oc(SC4CCOC4=O)nc3c2)cc1 (stereo unspecified)	0	0	0.562µM	?	0
Cc1ccccc1NC(=S)NCCc1ccccn1	0	0	0	?	16µM
O=C(NCCc1ccccc1)C1Cc2c(-c3ccc(Cl)cc3)ccnc2O1 (stereo unspecified)	-	0	-	-	-
CCSS(=O)(=O)c1cccc2cccnc12	20µM	2.7µM	-	?	22µM
CC(C)(C)c1c2c(c(C(C)(C)C)c3c1OCN(Cc1ccccc1)C3)OCN(Cc1ccccc1)C2	-	-	0[13.5 µM]	-	-
CCOC(=O)CNC(=O)CSc1ncnc2c1cnn2-c1ccccc1	0	0	0	0[0.365 µM]	0
CC[C@H](C)[C@H](NC(=O)[C@H](CCC(=O)O)NC(=O)CNC(=O)[C@H](CCCCN)NC(=O)[C@H](CCC(=O)O)NC(=O)[C@H](CCSC)NC(=O)[C@H](CCSC)NC(=O)[C@H](CCSC)NC(=O)[C@H](CCC(=O)O)NC(=O)CNC(=O)[C@H](CO)NC(=O)[C@H](CO)NC(=O)[C@H](CO)NC(=O)[C@@H](N)CC(N)=O)C(=O)N[C@@H](CCCCN)C(=O)O	0	-	-	0	0
COc1cccc(C(=O)Nc2nc3c(s2)CN(C)CC3)c1	0	0	0	13µM	0
CCN(CC)C(=O)C(=O)Nc1ccc(OCc2ccccc2)cc1	0	0	0	0	?
Cc1ccc(/C=C2/SC(=S)N(c3ccc(S(=O)(=O)Nc4nccs4)cc3)C2=O)cc1	0	?	-	0.794µM	5.62µM
CC(C)c1ccc(NC(=O)C2(C)Cc3c(-c4ccccc4)ccnc3O2)cc1 (stereo unspecified)	-	0	-	-	-
O=C(NCc1ccccc1Cl)c1ccc2c(c1)OCO2	0	0	-	0	0
CN(C)C(=O)c1cccc(COc2ccc(N3C(N)=NC(N)=NC3(C)C)cc2Cl)c1	-	0	-	-	-
Cc1noc(C)c1-c1cncnc1NCc1cccnc1	56.2µM	-	25.1µM	0	0
O=C(CN1CCCc2ccccc21)NC(=O)NC1CCCCC1	?	26.7µM	?	0	0
COc1cccc(N2C(=O)C3CCCN3C2=S)c1 (stereo unspecified)	0	13µM	-	0	0
CCc1cc[n+](CC(=O)Nc2ccc(Cl)cc2Cl)cc1	0	0	0	0	0
SMILES	Sfp PPTase inh	PLK1 PBD block	ALDH1A1 block	Gal4-VP16 FLuc	RORg inh
N#CC1=C(SCC(=O)c2ccc(Br)cc2)NC2=C(C(=O)CCC2)C1c1ccco1 (stereo unspecified)	0	0	?	0	0
COc1ccc(C(=O)/C(Br)=C/C(=O)O)cc1	0	-	-	0	?
Cc1cc(NC(=O)Cn2ccsc2=N)c([N+](=O)[O-])cc1C	0	0	0	0	0
COc1cc2[nH]c(=S)nc(NCCC(C)C)c2cc1OC	0	?	?	8.9µM	4.5µM
CNc1ncncc1-c1ccccc1C	0	-	0	0	0
COc1cccc([C@@H]2Oc3ccc(OC)cc3C[C@H]2OC(=O)Nc2ccc(OC(F)F)cc2)c1	0	-	0	0	?
CC1=C(C(=O)N2CCOCC2)CC(CC(=O)NC(c2ccccc2)c2ccccc2)C(=O)N1Cc1ccc(F)cc1 (stereo unspecified)	-	0	-	-	-
COCCn1c(=O)c(-c2ccccc2)nc2cnc(N3CCN(C)CC3)nc21	0	-	?	0	0
C[C@H](CO)N1C[C@H](C)[C@@H](CN(C)Cc2ccc(F)cc2)Oc2ncc(Br)cc2C1=O	-	0	-	-	-
COc1cc(NC(=O)c2cccc(COCC(F)(F)C(F)F)c2)cc(OC)c1OC	0	0	0	0	?
Cc1nc2ncnn2c(N2CCN(C(=O)Cc3cccs3)CC2)c1C	0	0	7.9µM	0	0
